Results taken from article PMC4336329 (PLoS ONE, 2015).
The whole screen tested about 310,000 compounds, of which about 14,000 (4.5%) showed an effect of 50% or more. The effect is printed as a negative number. The entries come from a sample that favours strong results as a whole.

What follows are compounds tested against human ether-à-go-go-related gene (hERG) potassium channel (human, UniProt Q12809) (assay: primary screen, population patch clamp on CHO cells stably expressing hERG; higher = less effect of the substance).
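Also: peak tail current of the secondary pulse compared with the same well before compound.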

human ether-à-go-go-related gene (hERG) potassium channel, sequence (Q12809 whole entry, looked up): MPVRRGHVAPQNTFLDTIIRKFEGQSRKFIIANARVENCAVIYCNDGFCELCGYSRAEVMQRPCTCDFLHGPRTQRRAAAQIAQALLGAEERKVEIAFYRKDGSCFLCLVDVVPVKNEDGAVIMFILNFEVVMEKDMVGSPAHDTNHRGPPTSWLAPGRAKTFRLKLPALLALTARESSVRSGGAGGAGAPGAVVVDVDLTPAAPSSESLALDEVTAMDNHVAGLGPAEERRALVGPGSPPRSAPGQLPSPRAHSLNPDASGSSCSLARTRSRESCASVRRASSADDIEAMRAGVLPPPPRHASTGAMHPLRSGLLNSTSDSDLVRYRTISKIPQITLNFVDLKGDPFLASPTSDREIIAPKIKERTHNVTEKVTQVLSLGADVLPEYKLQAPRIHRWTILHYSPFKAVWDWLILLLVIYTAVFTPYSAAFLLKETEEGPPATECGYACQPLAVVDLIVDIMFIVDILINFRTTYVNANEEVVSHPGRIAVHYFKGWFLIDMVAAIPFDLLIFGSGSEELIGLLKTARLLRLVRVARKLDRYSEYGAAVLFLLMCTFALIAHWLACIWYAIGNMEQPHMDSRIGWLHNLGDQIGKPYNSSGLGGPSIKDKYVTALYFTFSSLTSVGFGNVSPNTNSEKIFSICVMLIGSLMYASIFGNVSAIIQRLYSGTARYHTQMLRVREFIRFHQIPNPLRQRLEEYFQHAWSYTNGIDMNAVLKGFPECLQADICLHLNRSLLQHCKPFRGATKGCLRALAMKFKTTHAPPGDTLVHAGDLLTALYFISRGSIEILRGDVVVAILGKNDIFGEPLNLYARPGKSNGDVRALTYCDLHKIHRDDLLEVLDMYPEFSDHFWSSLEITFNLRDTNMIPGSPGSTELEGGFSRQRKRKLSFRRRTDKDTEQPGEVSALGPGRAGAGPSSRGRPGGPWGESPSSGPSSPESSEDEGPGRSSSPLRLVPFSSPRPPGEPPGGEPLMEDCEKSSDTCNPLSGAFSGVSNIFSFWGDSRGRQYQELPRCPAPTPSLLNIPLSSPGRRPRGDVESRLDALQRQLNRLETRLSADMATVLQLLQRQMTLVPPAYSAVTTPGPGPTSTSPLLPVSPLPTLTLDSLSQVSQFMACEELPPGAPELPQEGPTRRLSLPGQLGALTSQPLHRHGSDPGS

| SMILES | hERG current change (%, negative = inhibition) at 10uM [%] |
| --- | --- |
| C=CCNC(=S)/N=C/c1c(O)[nH]c(=O)[nH]c1=O | -52.8 |
| CCCc1nc(SCC(=O)N2c3ccccc3CC2C)c2c(C)c(C)sc2n1 (centres unmarked) | 14.1 |
| CCN(CC)CCn1c(=S)[nH]c2ccc(Br)cc2c1=O | -66.7 |
| N#Cc1c(N)nc2c(c1N)CC(COc1ccccc1)O2 (centres unmarked) | -6.98 |
| CC(OC(=O)c1cc(Br)ccc1O)C(=O)NC1(C#N)CCCCC1 (centres unmarked) | 27.3 |
| O=C(CCCSc1nc2ccccc2[nH]1)N1CCN(c2ccc([N+](=O)[O-])cc2)CC1 | -79.9 |
| COc1ccc(-c2nnc(NC(=O)c3ccc(S(=O)(=O)N4CCCc5ccccc54)cc3)o2)cc1 | 0.175 |
| CCOc1ccc(/C=N/OCC(=O)NCc2cccs2)cc1 | -11.6 |
| O=C(c1cc(=O)[nH]c2ccc(Br)cc12)N1CCC2(CC1)OCCO2 | 12.6 |
| COc1ccc(-c2noc(CCCC(=O)Nc3cccnc3)n2)cc1OC | -6.97 |
| O=C(Nc1cccnc1Cl)C1CCCN(c2ncnc3c2nc2n3CCCCC2)C1 (centres unmarked) | -42 |
| O=C(CSc1nnc(CNC(=O)c2ccccc2)o1)NCc1ccco1 | -0.224 |
| COc1ccccc1OC[C@H](O)CO | 24 |
| CN(CCC#N)CC(=O)Nc1ccc(S(N)(=O)=O)cc1 | 13.3 |
| O=C(NCc1cccc(Cl)c1)c1cnccn1 | -9.28 |
| CC1(C)CC(=O)C(N=Nc2ccc(OC(F)F)cc2)=C(O)C1 | -57.6 |
| Cc1ccc(Nc2c(-c3ccco3)nc3ccccn23)cc1 | 2.78 |
| CN(C)C1(CNC(=O)CC(NC(=O)c2ccccc2Cl)c2ccccc2)CCCCC1 (centres unmarked) | -31.3 |
| CN(C)c1ccc(CNn2cnnc2SCc2ccc(F)cc2)cc1 | -9.48 |
| COc1ccc(NC(=O)CCCN2C(=O)CN(C)C2=O)c(OC)c1 | -4.4 |
| CN1CCCN(CC(O)COCc2cccs2)CC1 (centres unmarked) | -2.94 |
| c1ccc2c(NCCCN3CCOCC3)c3ccccc3nc2c1 | -66.6 |
| O=C(c1ccc2ccccc2n1)N1CCN(c2ccccc2Cl)CC1 | -64.8 |

| SMILES | hERG current change (%, negative = inhibition) at 10uM [%] |
| --- | --- |
| O=C(NCCCn1ccnc1)c1ccc(C(F)(F)F)cc1 | -10.8 |
| COCC(C)OC(=O)c1c(N)n(Cc2ccco2)c2nc3ccccc3nc12 (centres unmarked) | -55.7 |
| CCCCn1c(O)c(N=Nc2ccccn2)c2ccccc21 | 7.6 |
| COCC1CCN(Cc2cn[nH]c2-c2cc3ccccc3o2)C1 (centres unmarked) | -33.7 |
| O=C(CCCC(=O)N1CCN(c2cccc(Cl)c2)CC1)c1ccccc1 | -44.2 |
| CCOC(=O)C(NC(=O)Nc1cccc(C)n1)(OCC(F)(F)F)C(F)(F)F (centres unmarked) | 5.06 |
| CCN1CCN(C(=O)c2ccc3c(Cl)c4c(nc3c2)CCCC4)CC1 | 6.65 |
| Cn1c(-c2ccc3c(c2)OCO3)cnc1NCc1cccc(Cl)c1.O=C(O)C(=O)O | -74 |
| CC(C)(C)n1cnc2cc(NC(=O)c3ccccc3)ccc21 | -9.28 |
| CCCC(CCC(=O)Nc1ccn(-c2ccccc2)n1)C(=O)O (centres unmarked) | 4.5 |
| N/C(=N\OC(=O)c1ccccc1Br)c1ccc([N+](=O)[O-])cc1 | -14.4 |
| COc1ccc(S(=O)(=O)N(CC(=O)Nc2ccc3c(c2)OCO3)c2ccccc2OC)cc1 | 18.5 |
| COc1ccc(C2C(C(=O)c3cccs3)=C(O)C(=O)N2c2nnc(C)s2)cc1OC (centres unmarked) | 1.32 |
| C=CCNC(=O)CN(CCc1ccccc1)S(=O)(=O)c1ccccc1 | -17.6 |
| CC(C)Cn1c(N)c(C(=O)COC(=O)c2ccccc2F)c(=O)n(C)c1=O | -14.7 |
| COc1ccc(S(=O)(=O)N2CCOCC2)cc1NC(=O)COc1ccccc1 | -40.5 |
| CCN(C(=O)COc1ccccc1)c1nnc(-c2cccnc2)s1 | 8.69 |
| CCOC(=O)C1=C(C)NC(=S)NC1c1ccc(OCC(=O)N2CCCCCC2)c(OC)c1 (centres unmarked) | 14.2 |
| CC(C)(Oc1ccc(Cl)cc1)C(=O)NCC(c1ccco1)N1CCCCC1 (centres unmarked) | -20.2 |
| Brc1nnc2n1-c1ccccc1Sc1ccccc1-2 | -71.8 |
| O=C(c1cccc(C(F)(F)F)c1)N1CCC(O)(CS(=O)(=O)Cc2ccccc2Cl)CC1 | -8.87 |
| COc1ccc(CNC(=O)c2noc(C(C)C)c2[N+](=O)[O-])cc1 | 3.4 |
| Cc1ccc(S(=O)(=O)N(CC(O)CN2CCCC2)c2ccccc2)cc1 (centres unmarked) | -62.2 |

| SMILES | hERG current change (%, negative = inhibition) at 10uM [%] |
| --- | --- |
| COc1cc2c(cc1OC)CN(CC(O)c1ccccc1)CC2 (centres unmarked) | 14.4 |
| CCOc1ccc(OCC(=O)Nc2nccs2)cc1 | 19.8 |
| COc1ccc(Nc2nc(N3CCCCC3)nc(N3CCCCC3)n2)c(OC)c1 | 15.2 |
| COc1nc(OC)nc(N2CCC(C(=O)NCc3ccc(F)cc3)CC2)n1 | -44.9 |
| CS(=O)(=O)N1CCc2cc(C(=O)Nc3ccccc3)ccc21 | -1.25 |
| CC(NC(=O)CN1CCc2ccccc21)c1ccccc1 (centres unmarked) | 8.5 |
| COC(=O)/C=C1/SC(=NC(=O)c2ccccc2)NC1=O | -13.9 |
| CC1Cc2ccccc2N1CC(=O)Nc1ccc(S(N)(=O)=O)cc1 (centres unmarked) | -6.21 |
| COc1ccccc1N1CCN(c2ccc3ccccc3n2)CC1 | -36.5 |
| Cc1cccn2c(=O)c3cc(C(=O)N4CCOCC4)n(C)c3nc12 | -32.1 |
| O=C1CC2(CCN(C(=O)c3ccccc3Cl)CC2)Oc2ccccc21 | -72.7 |
| Cc1ccc(-c2nc(CN3CCCCC3)cc(CN3CCCCC3)c2O)cc1.Cl | -62.5 |
| COc1ccc([C@H]2CC(=O)C=C(/C=C/c3ccc(Cl)cc3)C2)cc1 | 12.8 |
| O=C(Nc1nccs1)c1ccc(Cl)cc1[N+](=O)[O-] | -9.1 |
| CS/C(=N\S(=O)(=O)c1ccccc1)c1ccccc1 | 0.781 |
| CN(C)CCN(C(=O)c1ccc2c(c1)CCCC2)c1nc2c(F)cccc2s1.Cl | -14.6 |
| CCOc1ccc(NC(=O)CN2CCN(CC(=O)Nc3ccc(Cl)c(C(F)(F)F)c3)CC2)cc1 | -57 |
| COc1ccc(Nc2nnc(-c3ccc(C(=O)NCCO)cc3)c3ccccc23)cc1 | -4.6 |
| Cc1cc(C(F)F)n2ncc(C(=O)N3CCC(C(N)=O)CC3)c2n1 | 16.1 |
| COc1cc(OC)cc(C(=O)Nc2ccc3nc4n(c(=O)c3c2)CCCC4)c1 | 11.2 |
| O=C(COC(=O)c1ccc(F)c(S(=O)(=O)N2CCOCC2)c1)NC1CC1 | -17.4 |
| COc1ccccc1N1CCN(Cc2cccc(OC)c2OC)CC1 | -12.5 |
| COCc1c(C#N)c(NCCc2ccc(F)cc2)nc(C)c1[N+](=O)[O-] | 1.39 |

| SMILES | hERG current change (%, negative = inhibition) at 10uM [%] |
| --- | --- |
| COc1ccccc1-[n+]1c(C)cc(/C=C2\Sc3ccccc3N2C)cc1C.[I-] | -69.6 |
| Cc1cc(C)c(S(=O)(=O)/N=C2/C=C(Sc3ncn[nH]3)C(=O)c3ccccc32)cc1C | 18.2 |
| Cn1c(=O)oc2cc(S(=O)(=O)N3CCC(C(=O)NCc4ccccc4)CC3)ccc21 | -6.54 |
| O=C(CSc1nc2ccccc2c2nc3ccccc3n12)NCc1ccco1 | -8.55 |
| CCNc1nc(NCC)nc(SCCOC(=O)c2ccccc2)n1 | -39.4 |
| Cc1ccccc1NC1=NCC(C)S1 (centres unmarked) | -2.32 |
| Cc1ccc(NC(=O)C2CC2c2ccccc2)cc1 (centres unmarked) | 2.96 |
| O=C(C1=C[C@@H](C2CCCCC2)C[C@@H](OCCCCO)O1)N1CCN(Cc2ccc3c(c2)OCO3)CC1 | -45.1 |
| C=CCNC(=O)/C(C#N)=C/c1c(N2CCCCCC2)nc2ccccn2c1=O | -59.6 |
| COc1ccc(CCNC(=O)CS(=O)Cc2nc(-c3ccccc3F)oc2C)cc1OC (centres unmarked) | 13 |
| Cc1ccc(-c2c[n+](CC(=O)c3cccs3)c3n2CCC3)cc1.[Br-] | 5.08 |
| Cc1[nH]c2ccccc2c1C(=O)/C=C/c1ccccc1 | 8.96 |
| COc1ccc(C(=O)O/N=C(\N)Cc2ccc([N+](=O)[O-])cc2)c(OC)c1 | -57.1 |
| COc1ccc(C(=O)NC(=S)Nc2cccc3nc(C)ccc23)cc1OC | 8.45 |
| COc1ccc(C2=NN(C(=O)COC(=O)c3ccc(NC(=O)CC#N)cc3)C(c3ccco3)C2)cc1 (centres unmarked) | 5.24 |
| CNc1ccccc1C(=O)OCC(=O)N(CCOC)c1c(N)n(CC(C)C)c(=O)[nH]c1=O | 9.81 |
| Cc1ccc(Cn2c(SCC(=O)N/N=C/c3ccc(C)o3)nc3ccccc32)cc1 | -61.1 |
| O=C(NC1CCN(Cc2ccccc2)CC1)c1ccc2c(c1)[nH]c(=O)n2Cc1ccc(F)cc1 | -21.8 |
| O=C(NCCCl)Nc1cc([N+](=O)[O-])ccc1Cl | 16.9 |
| CCCCOc1ccc(/C=N/Nc2cc(N3CCOCC3)nc(C)n2)cc1 | -30.5 |
